Test results as given in PubChem BioAssay.
Calls of active or inactive are those of the source.

What was measured:
[1] = tested on: Plasmodium falciparum Sir2 (PF13_0152, Sir2A); test: Plasmodium falciparum Sir2A binding compounds – biochemical, small-molecule microarray, 635 nm fluorescence, primary screen (AID 1098); conditions: fluorescence 635 nm, higher = more signal;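 note: score merges spot fluorescence intensity with its signal-to-noise ratio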
[2] = probe aDKK1 binding to arrayed compounds – biochemical, biotinylated probe, 635/667 nm fluorescence, primary screen (AID 1099); conditions: small-molecule microarray, higher = more signal;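 note: score merges 667nm spot fluorescence with signal to noise across triplicate slides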
[3] = probe aCHRDL2 binding to arrayed compounds – biochemical, biotinylated probe, 635/667 nm fluorescence, primary screen (AID 1100); conditions: small-molecule microarray, higher = more signal
[4] = change in splice reporter luminescence, either direction, cell-based, HEK293, spliceosome inhibition project, primary screen (AID 1101); conditions: HEK293 splicing luciferase reporter, 24 h, higher = more signal, called active from +8 up or from −8 down;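 note: HEK293 cells carrying a splicing-competent luciferase reporter gene; test concentration not given here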
[5] = biological target: Fibroblast growth factor 10 (Homo sapiens) (UniProt O15520); test: compounds binding fibroblast growth factor 10 – biochemical, small-molecule microarray, 635 nm fluorescence, primary screen (AID 1102); conditions: FGF10 binding, fluorescence 635 nm, higher = more signal
[6] = tested on: glycogen synthase kinase-3 (GSK3A per assay name; protocol says GSK3B); test: compounds binding glycogen synthase kinase-3 – biochemical, small-molecule microarray, 635 nm fluorescence, GSK3A, primary screen (AID 1103); conditions: fluorescence 635 nm, higher = more signal; note: the record names both GSK3A and GSK3B
[7] = biological target: Epidermal growth factor receptor (Homo sapiens) (UniProt P00533); test: compounds binding epidermal growth factor receptor – biochemical, small-molecule microarray, 635 nm fluorescence, primary screen (AID 1104); conditions: EGFR binding, higher = more signal;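 note: score merges 667 nm emission intensity with spot signal to noise over triplicate slides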
[8] = biological target: Follistatin-related protein 3 (Homo sapiens) (UniProt O95633); test: compounds binding follistatin-related protein 3 – biochemical, small-molecule microarray, 635 nm fluorescence, primary screen (AID 1105); conditions: FSTL3 binding, higher = more signal;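 note: score merges emission near 667 nm and signal to noise per printed spot across three slides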
[9] = biological target: Dickkopf-related protein 1 (Homo sapiens) (UniProt O94907); test: small molecules binding DKK1 protein – biochemical, small-molecule microarray, 635 nm fluorescence scan, primary screen (AID 1106); conditions: higher = more signal;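 note: score merges emission near 667 nm with signal to noise over three replicate slides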
[10] = tested on: Inhibin beta A chain (activin A); test: small molecules binding activin A – biochemical, small-molecule microarray, 635 nm fluorescence scan, primary screen (AID 1107); conditions: INHBA, higher = more signal;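 note: mouse activin A protein probed at 4.33 µg/mL on printed slides; score merges bound-protein fluorescence near 667 nm with spot signal-to-noise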
[11] = tested on: Human papillomavirus type 1a protein E7 (residues 44-93); test: small molecules binding HPV E7 44-93 – biochemical, small-molecule microarray, residues 44-93, 635 nm fluorescence, primary screen (AID 1108); conditions: fluorescence 635 nm, higher = more signal;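 note: E7 fragment applied at 1 µg/mL in TBST for 1 h at 4 C; score combines spot fluorescence with its signal to noise ratio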
[12] = hepatitis C replication reporter changes, two-sided – Huh7 cells, luciferase reporter, HCV replication inhibitor project, primary screen (AID 1109); conditions: Huh7 HCV replicon luciferase reporter, 48 h; higher = more signal;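 note: huh7 hepatoma cells harbouring a luciferase neomycin HCV replicon reporter; luciferase luminescence as measure of HCV replicon replication; test concentration not given here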
[13] = biological target: Left-right determination factor 2 (Homo sapiens) (UniProt O00292); test: small molecules binding LEFTY2 protein – biochemical, small-molecule microarray, 635 nm fluorescence scan, primary screen (AID 1110); conditions: higher = more signal
[14] = biological target: Calmodulin-1 (Homo sapiens) (UniProt P0DP23); test: small molecules binding calmodulin-1 with EGTA – biochemical, small-molecule microarray, Cy5-labelled CALM1, profiling panel (AID 1111); conditions: Cy5-CALM1 binding fluorescence, higher = more signal;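 note: labelled calmodulin applied in Tris saline Tween buffer holding calcium plus EGTA and DTT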
[15] = biological target: Calmodulin-1 (Homo sapiens) (UniProt P0DP23); test: small molecules binding Ca-loaded calmodulin-1 – biochemical, small-molecule microarray, Cy5-labelled CALM1, plus calcium, artefact control for SMM control-protein annotation, profiling panel (AID 1112); conditions: Cy5-CALM1 binding fluorescence, higher = more signal;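 note: score merges spot fluorescence with signal to noise from triplicate slides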
[16] = probe aWnt5a binding to arrayed compounds – biochemical, biotinylated probe, 635/667 nm fluorescence, primary screen (AID 1113); conditions: small-molecule microarray, higher = more signal;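 note: score merges 667 nm fluorescence intensity with signal-to-noise per printed feature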
[17] = probe aShh binding to arrayed compounds – biochemical, biotinylated probe, 635/667 nm fluorescence, primary screen (AID 1114); conditions: small-molecule microarray, higher = more signal;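 note: probe is biotin-labelled aShh protein from a stem cell growth factor screen; measures binding of labelled protein to compounds printed on the slide; score merges feature fluorescence at 667 nm with signal-to-noise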
[18] = probe aNog binding to arrayed compounds – biochemical, biotinylated probe, 635/667 nm fluorescence, primary screen (AID 1115); conditions: small-molecule microarray, higher = more signal;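 note: probe is biotinylated aNog protein used at 0.15 µg/mL for 1 h at 4 C; z-score combines 667 nm fluorescence of each spot with its signal to noise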
[19] = biological target: Torsin-1A-interacting protein 1 (Homo sapiens) (UniProt Q5JTV8); test: compound microarray binding of lysate hLAP1 – cell lysate, small-molecule microarray, COS7 lysate, 635/667 nm fluorescence, primary screen (AID 1116); conditions: 635 nm fluorescence, higher = more signal
[20] = biological target: Alpha-bungarotoxin (Bungarus multicinctus) (UniProt P60615); test: compounds binding labelled alpha-BTX control protein – biochemical, small-molecule microarray, Alexa647 label, 635/667 nm fluorescence, artefact control for SMM control protein annotation, profiling panel (AID 1117); conditions: alpha-BTX-A647 binding fluorescence, higher = more signal
Alpha-bungarotoxin (Bungarus multicinctus), sequence (P60615 whole entry, looked up): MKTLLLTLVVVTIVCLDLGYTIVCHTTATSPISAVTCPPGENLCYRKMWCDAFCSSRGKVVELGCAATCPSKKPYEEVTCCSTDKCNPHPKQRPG

Fibroblast growth factor 10 (Homo sapiens), sequence (O15520 whole entry, looked up): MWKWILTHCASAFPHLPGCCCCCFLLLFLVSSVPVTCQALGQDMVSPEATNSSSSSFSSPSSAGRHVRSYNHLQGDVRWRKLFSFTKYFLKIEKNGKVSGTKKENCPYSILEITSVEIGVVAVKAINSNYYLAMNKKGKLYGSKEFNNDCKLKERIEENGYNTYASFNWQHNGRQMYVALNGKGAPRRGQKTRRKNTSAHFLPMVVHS
Dickkopf-related protein 1 (Homo sapiens), sequence (O94907 whole entry, looked up): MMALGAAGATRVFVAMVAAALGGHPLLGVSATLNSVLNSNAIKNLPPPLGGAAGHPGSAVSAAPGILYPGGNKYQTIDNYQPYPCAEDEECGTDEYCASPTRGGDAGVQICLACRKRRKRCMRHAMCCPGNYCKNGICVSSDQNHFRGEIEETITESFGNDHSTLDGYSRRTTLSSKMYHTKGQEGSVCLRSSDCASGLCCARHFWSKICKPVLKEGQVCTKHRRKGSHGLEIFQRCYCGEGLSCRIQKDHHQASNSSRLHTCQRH
Left-right determination factor 2 (Homo sapiens), sequence (O00292 whole entry, looked up): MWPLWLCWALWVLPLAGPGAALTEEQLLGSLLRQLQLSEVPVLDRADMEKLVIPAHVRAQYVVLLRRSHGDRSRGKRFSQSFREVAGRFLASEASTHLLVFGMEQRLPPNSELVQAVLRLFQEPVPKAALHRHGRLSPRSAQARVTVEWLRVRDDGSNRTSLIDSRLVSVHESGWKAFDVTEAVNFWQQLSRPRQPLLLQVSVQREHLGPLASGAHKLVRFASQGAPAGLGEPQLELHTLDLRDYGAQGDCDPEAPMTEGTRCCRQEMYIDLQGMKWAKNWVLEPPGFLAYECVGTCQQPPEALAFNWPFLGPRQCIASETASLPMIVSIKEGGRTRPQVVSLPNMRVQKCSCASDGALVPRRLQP
Follistatin-related protein 3 (Homo sapiens), sequence (O95633 whole entry, looked up): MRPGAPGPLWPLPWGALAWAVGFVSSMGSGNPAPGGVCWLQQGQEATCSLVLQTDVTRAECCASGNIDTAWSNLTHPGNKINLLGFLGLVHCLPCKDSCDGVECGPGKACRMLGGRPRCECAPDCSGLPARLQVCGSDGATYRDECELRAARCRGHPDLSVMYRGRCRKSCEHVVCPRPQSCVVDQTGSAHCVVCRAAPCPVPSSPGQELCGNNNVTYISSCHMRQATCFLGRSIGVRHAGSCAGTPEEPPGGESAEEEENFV
Epidermal growth factor receptor (Homo sapiens), sequence (P00533 whole entry, looked up): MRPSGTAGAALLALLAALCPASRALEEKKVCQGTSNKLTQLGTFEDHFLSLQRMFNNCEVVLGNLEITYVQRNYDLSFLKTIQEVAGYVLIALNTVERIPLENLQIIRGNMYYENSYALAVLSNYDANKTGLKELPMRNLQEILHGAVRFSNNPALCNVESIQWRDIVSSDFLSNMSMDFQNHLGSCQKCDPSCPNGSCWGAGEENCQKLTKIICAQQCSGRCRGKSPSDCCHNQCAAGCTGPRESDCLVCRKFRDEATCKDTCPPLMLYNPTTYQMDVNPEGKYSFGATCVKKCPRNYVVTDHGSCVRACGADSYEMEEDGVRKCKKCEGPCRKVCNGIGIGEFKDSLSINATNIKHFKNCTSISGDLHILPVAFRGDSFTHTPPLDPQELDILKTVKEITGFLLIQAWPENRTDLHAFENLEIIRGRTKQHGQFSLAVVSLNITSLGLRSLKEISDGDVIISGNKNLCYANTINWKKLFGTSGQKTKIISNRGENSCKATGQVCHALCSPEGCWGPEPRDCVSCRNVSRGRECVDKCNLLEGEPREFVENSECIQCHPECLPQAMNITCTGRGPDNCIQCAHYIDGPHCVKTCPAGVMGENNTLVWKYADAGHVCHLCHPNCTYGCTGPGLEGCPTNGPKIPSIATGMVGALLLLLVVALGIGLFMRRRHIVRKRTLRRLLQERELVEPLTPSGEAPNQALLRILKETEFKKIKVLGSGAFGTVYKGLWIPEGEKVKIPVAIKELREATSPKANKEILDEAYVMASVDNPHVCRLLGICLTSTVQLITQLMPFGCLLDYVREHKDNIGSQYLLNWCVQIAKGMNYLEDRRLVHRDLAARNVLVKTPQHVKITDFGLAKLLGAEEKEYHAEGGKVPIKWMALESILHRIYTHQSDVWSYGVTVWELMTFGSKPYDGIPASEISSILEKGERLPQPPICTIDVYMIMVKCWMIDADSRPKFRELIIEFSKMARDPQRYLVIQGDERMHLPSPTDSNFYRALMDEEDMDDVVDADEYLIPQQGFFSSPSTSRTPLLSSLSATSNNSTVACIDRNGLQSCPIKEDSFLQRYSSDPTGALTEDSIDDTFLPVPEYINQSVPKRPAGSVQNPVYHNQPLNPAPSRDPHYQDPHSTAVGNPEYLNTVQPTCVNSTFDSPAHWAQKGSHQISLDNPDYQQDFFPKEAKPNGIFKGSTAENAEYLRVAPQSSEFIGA
Torsin-1A-interacting protein 1 (Homo sapiens), sequence (Q5JTV8 whole entry, looked up): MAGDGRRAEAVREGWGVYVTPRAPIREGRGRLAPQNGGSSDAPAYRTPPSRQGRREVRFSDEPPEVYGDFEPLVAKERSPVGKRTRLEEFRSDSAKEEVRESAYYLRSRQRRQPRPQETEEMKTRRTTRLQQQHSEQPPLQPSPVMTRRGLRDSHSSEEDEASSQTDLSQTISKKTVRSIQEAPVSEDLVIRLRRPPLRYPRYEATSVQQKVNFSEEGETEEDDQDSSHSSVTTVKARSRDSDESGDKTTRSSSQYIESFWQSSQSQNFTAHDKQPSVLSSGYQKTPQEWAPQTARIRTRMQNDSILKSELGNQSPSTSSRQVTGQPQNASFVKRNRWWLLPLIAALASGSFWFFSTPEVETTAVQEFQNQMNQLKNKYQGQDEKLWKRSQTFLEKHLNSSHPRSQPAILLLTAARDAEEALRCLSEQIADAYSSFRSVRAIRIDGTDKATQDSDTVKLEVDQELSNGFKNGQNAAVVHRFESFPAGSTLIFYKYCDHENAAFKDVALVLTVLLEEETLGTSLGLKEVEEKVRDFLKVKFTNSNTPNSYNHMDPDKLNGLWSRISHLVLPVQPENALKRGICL

Structure (SMILES) | composite z-score [1] | composite z-score [2] | composite z-score [3] | z-score [4] | composite z-score [5] | composite z-score [6] | composite z-score [7] | composite z-score [8] | composite z-score [9] | composite z-score [10] | composite z-score [11] | z-score [12] | composite z-score [13] | composite z-score [14] | composite z-score [15] | composite z-score [16] | composite z-score [17] | composite z-score [18] | composite z-score [19] | composite z-score [20]
C[C@H]1NC(=O)[C@@]23C(=O)N[C@@H](Cc4ccccc4)C2[C@H](C)[C@@]2(C)O[C@H]2C3/C=C/C/C=C\CNC(=O)[C@@H]2CCCN2C1=O (stereo not given in full) | 0.466 | -0.192 | -0.575 | 0.856 (inactive) | 0.861 | 0.365 | 0.283 | 0.891 | 0.296 | 0.947 | 0.209 | 0.534 | 0.297 | 0.339 | -0.52 | -0.0593 | -0.0035 | -0.0841 | 0.159 | 0.368
COC(=O)[C@@]1(Cc2ccc(OC)cc2)[C@H]2c3cc(C(=O)N4CCCC4)n(CCN4CNCC4=O)c3C[C@H]2CN1C(=O)c1ccccc1 | 1.8 | 2.4 | 1.41 | 0.908 (inactive) | 1.03 | -0.16 | 0.656 | -0.711 | -0.462 | 0.949 | 0.218 | -0.0994 | -0.0543 | 1.14 | 0.751 | 1.19 | 2.77 | 2.43 | 1.11 | -0.169
C=C[C@H](C)[C@@H](OC(=O)Nc1ccc(OC)cc1)c1ccc(O)c2ccccc12 | 0.408 | -0.398 | -0.083 | 2.41 (inactive) | -0.117 | -0.177 | -0.568 | 0.386 | 0.209 | 0.722 | -0.626 | -3.43 | -0.239 | -0.582 | -0.461 | -0.178 | 0.318 | 0.152 | 0.534 | -0.177
COC(=O)[C@@]1(Cc2ccccc2)[C@H]2c3cc(C(=O)N(C)C)n(Cc4ccsc4Br)c3C[C@H]2CN1C(=O)c1ccccc1 | -0.0533 | 0.894 | 1.17 | -1.3 (inactive) | 1.02 | 0.439 | -0.354 | 1.12 | -0.506 | 0.669 | 1.41 | -3.07 | -0.329 | 1.79 | 0.463 | 0.107 | 0.342 | 1.2 | 0.905 | 0.626
O=C1NC(=O)C2C1C=CC(C(O)c1cccs1)N2Nc1ccc(Cl)cc1Cl (stereo not given) | 1 | 0.82 | 1.03 | 0.569 (inactive) | 0.438 | -1.21 | -0.893 | -0.375 | -0.456 | 1.03 | -1.16 | -0.153 | -0.824 | 0.0484 | 0.243 | -0.212 | 0.0278 | -0.774 | 1.89 | -0.779
O=C(NCCN1CCOCC1)[C@@H]1c2ccccc2C(=O)N(C2CCCCC2)[C@H]1c1ccc(CO)cc1 | 1.06 | 0.484 | 0.92 | 0.261 (inactive) | -0.534 | -0.362 | -1.03 | -0.942 | -0.809 | 0.891 | 1.44 | -1.49 | -0.0308 | 0.0999 | -0.336 | -0.101 | -0.138 | 0.76 | 0.0614 | -0.0569
C=CCNC(=O)[C@@H]1[C@H]2C(=O)O[C@H](c3ccccc3)[C@H](c3ccccc3)N2[C@H](c2ccccc2OCCO)[C@@]12C(=O)N(C(=O)OCCOC)c1ccccc12 | 1.54 | -0.0073 | -0.0387 | -0.108 (inactive) | 1.27 | 1.33 | 0.828 | 1.44 | 0.825 | 0.843 | 1.43 | -2.64 | 0.877 | 0.926 | -0.464 | 0.132 | 0.126 | -0.331 | 0.784 | 1.25
NC(=O)NCC#Cc1ccc2c(c1)[C@]1(C(=O)N2)[C@H](c2ccccc2OCCO)N2[C@H](c3ccccc3)[C@H](c3ccccc3)OC(=O)[C@H]2[C@@H]1C(=O)Nc1nc2ccccc2s1 | 0.134 | -0.0335 | 0.483 | 0.663 (inactive) | 0.271 | -0.175 | -0.209 | 0.429 | 0.0336 | 0.52 | 1.36 | -0.809 | 0.0464 | 0.873 | 0.745 | -0.0944 | -0.266 | 0.448 | 0.286 | 1.29
CCCCCCc1nc(-c2cc(C)c(OC)c(C)c2)cc2c1[Si](C(C)C)(C(C)C)OC2 | -0.218 | -0.12 | -0.0937 | -2.3 (inactive) | -0.0932 | 0.194 | -0.314 | -0.105 | -0.0304 | 0.641 | 0.0047 | 0.777 | -0.21 | -0.268 | -0.256 | -0.124 | -0.273 | -0.244 | -0.359 | 0.19
CC1CC/C=C\[C@H]2OC34C=CCN(C(C)(C)C)C(=O)[C@H]3N(CCO)C(=O)[C@@H]4C2C(=O)O1 (stereo not given in full) | -0.103 | -0.404 | 0.51 | 0.851 (inactive) | -0.98 | -0.496 | -1.33 | -0.755 | -0.739 | -0.0663 | -0.432 | -0.106 | -1.66 | -1.34 | -0.746 | -0.224 | -0.372 | 0.489 | -1.25 | -0.153
CO[C@H]1O[C@H](CO)[C@@H](OC(=O)Nc2ccc(Oc3ccccc3)cc2)[C@H](OC(=O)Nc2ccc3c(c2)OCO3)[C@H]1OC(=O)Nc1ccc2c(c1)OCO2 | 1.26 | 0.86 | 0.992 | -1.61 (inactive) | 1.33 | 1.31 | 0.318 | 1.2 | 0.612 | 0.944 | 1.3 | -0.289 | 0.467 | 1.96 | -0.207 | 0.105 | -0.183 | 0.414 | 1.62 | 2.13
